Assay outcomes from PubChem BioAssay.
A selection: hits, their analogues and other compounds. The true share with any hit is near 16%.
DT40 TDP1 CPT = qHTS for Inhibitors of human tyrosyl-DNA phosphodiesterase 1 (TDP1): qHTS in cells in presence of CPT; chicken DT40 Tdp1-/-;hTDP1 cells + 20 nM CPT, ATP luminescence, 48 h; actives 12% (n = 420,000); Potency, µM (titrated, usually from 46.2 µM), for inactives: top-dose activity change, negative = growth inhibition, actives largely listed as inhibitors; also: potency is read from the fitted curve at half-maximal effect; % is scaled to controls: 0 for no effect and ±100 for the full control effect; nearly all actives have a fitted effect of over 55% in size
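Cell growth measured by CellTiter-Glo luminescence after a minimum 48 h, 37 C compound exposure with 20 nM CPT in Tdp1-knockout DT40 cells stably expressing hTDP1, seeded 400/well; qHTS titration format.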
TDP1 inh = qHTS Assay for Inhibitors of Tyrosyl-DNA Phosphodiesterase (TDP1) | Tyrosyl-DNA phosphodiesterase 1 (Homo sapiens), Q9NUW8 | Potency, µM (titrated, usually from 130 µM), for inactives: at the highest dose activity change, negative = inhibition, actives largely listed as inhibitors | AID 485290, 2010 | recombinant TDP1, AlphaScreen DNA substrate cleavage | actives 0.28% (n = 350,000); also: potency is read from the fitted curve at half-maximal effect; % is scaled to controls: 0 for no effect and ±100 for the full control effect; nearly all actives have a fitted effect of over 40% in size
Target sequence (Q9NUW8 whole entry, looked up): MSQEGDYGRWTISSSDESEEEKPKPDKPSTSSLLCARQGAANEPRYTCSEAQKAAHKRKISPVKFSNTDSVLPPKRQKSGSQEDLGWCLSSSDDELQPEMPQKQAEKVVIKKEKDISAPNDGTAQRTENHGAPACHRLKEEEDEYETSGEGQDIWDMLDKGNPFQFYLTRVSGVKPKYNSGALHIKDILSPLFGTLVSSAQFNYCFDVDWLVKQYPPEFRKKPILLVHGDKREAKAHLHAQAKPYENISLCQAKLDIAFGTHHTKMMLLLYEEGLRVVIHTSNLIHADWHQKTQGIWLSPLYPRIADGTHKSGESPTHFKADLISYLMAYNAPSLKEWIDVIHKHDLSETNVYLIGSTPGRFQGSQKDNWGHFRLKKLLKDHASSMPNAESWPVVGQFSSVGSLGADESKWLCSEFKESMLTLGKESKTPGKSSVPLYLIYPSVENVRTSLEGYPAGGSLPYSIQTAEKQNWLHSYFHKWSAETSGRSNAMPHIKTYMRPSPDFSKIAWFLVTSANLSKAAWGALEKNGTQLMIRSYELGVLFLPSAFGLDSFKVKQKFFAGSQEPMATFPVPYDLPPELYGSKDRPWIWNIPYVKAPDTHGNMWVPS
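Compounds were preincubated with Tdp1 (1 nM final) for 15 min at room temperature before substrate (15 nM final) started a 5 min reaction; beads (10 ug/ml final) were then added for 10 min before AlphaScreen detection.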
miR-21 act = qHTS Assay for Modulators of miRNAs and/orActivators of miR-21; HeLa miR-21 FLuc reporter, luciferase, 48 h; Potency, µM (top dose mostly 38.3 µM), inactives show top-dose activity change, positive = activation, most hits filed as activators; AID 2288, 2010; 340,000 tested, under 10 active;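 also: % of control where 0% means no effect; miR-21 action dims this reporter so a rising signal means less miR-21 action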
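HeLa cells stably expressing CMV-driven firefly luciferase with a downstream miR-21 binding sequence, endogenously expressing miR-21, were treated with titrations (up to about 40uM final) for 48 hours at 37 degree Celsius. Luciferase luminescence was read after lysis.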
DT40 TDP1 no CPT = qHTS for Inhibitors of human tyrosyl-DNA phosphodiesterase 1 (TDP1): qHTS in cells in absence of CPT; DT40 Tdp1-/- hTDP1 cells, no CPT, ATP luminescence, 48 h; Potency, µM (highest dose often 46.2 µM), for the others: top-dose activity change, negative = growth inhibition, actives largely listed as inhibitors; actives 15% (n = 420,000); AID 686978, 2013; also: potency is read from the fitted curve at half-maximal effect; % is scaled to controls: 0 for no effect and ±100 for the full control effect; nearly all actives have a fitted effect of over 55% in size
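A cellular qHTS used chicken DT40 cells lacking endogenous Tdp1 but carrying stably transfected human TDP1. Compounds were applied without camptothecin, and cell growth kinetics were judged by ATP-dependent luminescence after ≥48 hr.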
uPA surface inh = qHTS for Inhibitors of Cell Surface uPA Generation | actives 0.31% (n = 330,000) | cell surface uPA generation assay, qHTS | Potency, µM (highest dose often 38.3 µM), without a hit: at the top dose activity change, negative = inhibition, actives largely listed as inhibitors; active = well fitted inhibition curve with a large enough effect; inconclusive = small, poorly fitted or top-dose-only effect; inactive = no such curve, though single readings can be large or run the other way; tested in mouse RAW 264.7 cells; also: potency is read from the fitted curve at half-maximal effect; % is scaled to controls: 0 for no effect and ±100 for the full control effect; nearly all actives have a fitted effect of over 55% in size
Numbers without * were called inactive; ? = inconclusive; · = no result shown; [ ] = dose if it differs, or a comment. Unless noted, calls follow the shape of the dose curve; as a rule, active = well fitted curve in the direction sought with a large enough effect; inconclusive = small, poorly fitted or top-dose-only effect, or another doubt; inactive = no such curve, though single readings can be large; an effect the other way counts as inactive or inconclusive.

SMILES | DT40 TDP1 CPT | TDP1 inh | miR-21 act | DT40 TDP1 no CPT | uPA surface inh
COc1ccc(Cl)cc1NC(=O)CN1C(=O)COc2ccc(S(=O)(=O)NC3CCCC3)cc21 | 7% | 6% | -2% | -13% | ·
COc1cccc(C(O)c2nc(-c3cccc(C(=O)O)c3)cs2)c1 (centres undefined) | -2% | · | · | -2% | ·
COc1cc(S(=O)(=O)N2CCCCC2)ccc1NC(=O)c1ccc(F)cc1 | -5% | 0% | -6% | -8% | -1%
Cc1ccc(NC(=O)COC(=O)/C=C/c2ccccc2)cc1S(=O)(=O)N1CCOCC1 | 1% | 2% | 0% | 9% | -2%
Cc1cc(OCCOCCNC(C)C)cc(C)c1Cl | 18µM* | · | -8% | 18µM* | -6%
Cc1ccc(N(Cc2ccccc2)C(=O)c2cccc(S(=O)(=O)N3CCN(C)CC3)c2)cc1 | ? | 5% | · | ? | -24%
C/C=C1\NC(=O)[C@H]2CSSCC/C=C/[C@H](CC(=O)N[C@H](C(C)C)C(=O)N2)OC(=O)C(C(C)C)NC1=O (some centres undefined) | 0.0015µM* | · | · | 0.0013µM* | ·
CC1CCN(C(=O)C(C)OC(=O)c2ccc(S(C)(=O)=O)c([N+](=O)[O-])c2)CC1 (centres undefined) | 0.89µM* | 0% | · | 2.2µM* | ·
Cc1ccc(Cl)cc1-n1ncc2c(N3CCN(Cc4ccccc4)CC3)ncnc21 | 2.6µM* | 3% | ? | 2.3µM* | ·
O=C(CSCc1c(Cl)cccc1Cl)Nc1ccc2c(c1)OCO2 | ? | 1% | -24% | 18µM* | 0%
C=CCc1cc(Cl)ccc1OCCOCCNC(C)CC (centres undefined) | ? | · | -11% | ? | -2%
COCCNC(=O)C1(C)CCCN(C(=O)c2ccc(OC)c(OC)c2)C1 (centres undefined) | 14% | · | · | 15% | ·
CCOc1ccc(C(=O)N/N=C(/C)C2C(=O)c3ccccc3C2=O)cc1 | 0.58µM* | 7% | -6% | 0.65µM* | -2%
CCOC(=O)C1(Cc2ccc(Cl)cc2)CCN(Cc2nccn2CC)CC1 | 21µM* | · | -1% | ? | -1%
Cc1ccccc1C(=O)NNC(=O)C(C)N1C(=O)c2ccccc2C1=O (centres undefined) | -1% | -13% | -6% | -1% | 10%
COC(=O)c1c(NC(=O)COc2cc(C)ccc2C(C)C)sc2c1CCC(C)C2 (centres undefined) | 1% | -3%[12.3 µM] | -1% | -20% | ·
CCOC(=O)[C@]12CCC=C1N(Cc1ccccc1)C(=O)[C@H](CC(=O)NCCCCc1ccccc1)C2 | ? | · | · | 21µM* | ·
CCCOC(=O)C[N+](C)(C)CCOC1CC2CCC1(C)C2(C)C (centres undefined) | 8.2µM* | -4% | 9% | 4.6µM* | -7%
COc1cc(COC(=O)Oc2ccc(CNC(C)=O)cc2OC)c([N+](=O)[O-])cc1OC | 2% | 0% | · | -5% | -12%
COc1cc(SC)ccc1C(=O)Nc1cc(C)c(OCC(=O)N2CCOCC2)c(C)c1 | ? | 5% | -11% | 23µM* | ?
CCC/C=C(\CCC)C(NP(=O)(c1ccccc1)c1ccccc1)c1ccc(-c2ccccc2)cc1 (centres undefined) | · | 7% | · | · | ·
Cc1cccnc1NC(=O)c1ccc(OCC2CCCO2)cc1 (centres undefined) | -5% | 1% | · | 9% | 3%
C[N+]1(CC(=O)c2ccc(-c3ccccc3)cc2)CCOCC1 | ? | · | · | -16% | ·
Nc1nc2ccccc2n1/N=C/c1cccnc1 | -5% | · | · | -15% | 13%
COc1ccccc1-c1nnc(Nc2nc3c(OC)cccc3s2)o1 | 0.92µM* | 12%[56.1 µM] | 1% | 0.73µM* | -18%
CCOc1ccc(NCc2cccn2-c2nnc(N3CCC(C(=O)NCc4cccc(OC)c4)CC3)s2)cc1 | ? | 6% | 18% | 6.5µM* | ·
COc1ccc(CN(Cc2cc3cccc(C)c3[nH]c2=O)C(=O)N(C)C)cc1 | -20% | 5% | 1% | -11% | 0%
